# Source: PMC5540273 (PLoS ONE, 2017)
# Columns and labels:
# Conditions in all cases: concentration: 1 μM, replicates: in singlicate; n = 1
# PAK2 = system: PAK2
# PAK3 = system: PAK3
# PAK4 = system: PAK4
# PAK6 = system: PAK6
# PAK7 = system: PAK7
# PCTK1 = system: T1, PCTK1
# T1 construct: gene CDK16
# PCTK2 = system: T2, PCTK2
# T2 construct: gene CDK17
# PCTK3 = system: T3, PCTK3
# T3 construct: gene CDK18
# PDGFRA = system: PDGFRA
# PDGFRB = system: PDGFRB
# 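Also: KINOMEscan kinase panel screen.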
SMILES,%Inh (PAK2),%Inh (PAK3),%Inh (PAK4),%Inh (PAK6),%Inh (PAK7),%Inh (PCTK1),%Inh (PCTK2),%Inh (PCTK3),%Inh (PDGFRA),%Inh (PDGFRB)
Nc1nccc2scc(-c3ccc4c(c3)CCN4C(=O)Cc3ccccc3)c12 [GSK2576924],0%,55%,0%,0%,30%,0%,9%,17%,4%,43%
COc1cc2ncn(-c3cc(OCc4ccc(S(C)(=O)=O)cc4)c(C(N)=O)s3)c2cc1OC [GW869979],0%,0%,0%,0%,0%,19%,0%,26%,30%,11%
Cc1nc(N(C)[C@H]2CN(C(=O)CC#N)CC[C@H]2C)c2cc[nH]c2n1,0%,0%,0%,2%,15%,0%,0%,0%,0%,0%
CCC(=O)c1c(-c2ccccc2)c2cc(Cl)ccc2c(=O)n1Cc1cc(S(C)(=O)=O)n(CC(N)=O)n1,5%,0%,5%,1%,0%,0%,0%,13%,0%,10%
COc1cccc(-n2cnc3c(N)ncnc32)c1 [SKF-97416],53%,0%,18%,18%,1%,15%,0%,6%,42%,4%
COc1cc2ncn(-c3cc(OCc4ccncc4Br)c(C(N)=O)s3)c2cc1OC [GW854278],14%,0%,8%,12%,16%,0%,14%,5%,39%,58%
Nc1ncnc2c1ncn2-c1ccc(Cl)cc1 [AH2635],0%,7%,0%,0%,6%,0%,0%,0%,38%,86%
Cc1c(Cn2c(C)nn3c(=O)cc(N4CCO[C@H](C)C4)nc23)cccc1C(F)(F)F [GSK2373690],3%,7%,0%,0%,0%,0%,0%,26%,0%,14%
CN1C(=O)C(Nc2cc(Cl)c(O)c(Cl)c2)=C(c2ccc(Cl)cc2)C1=O [SB-404321],2%,0%,34%,0%,5%,0%,5%,0%,0%,0%
C[C@@H]1CC[C@H](C(=O)NC2CCCCC2)CN1c1cc(-c2ccc3c(N)n[nH]c3c2)nc(N)n1 [GSK2291363],17%,0%,0%,3%,17%,2%,10%,32%,0%,34%
O=C(Nc1ccc2c(c1)OCO2)NC1CCN(c2ccnc(NCc3ccc(F)cc3)n2)CC1 [GSK1379859],0%,14%,0%,0%,0%,0%,0%,0%,0%,12%
Cc1nnc(-c2ccc3ncn(-c4ccc(S(C)=O)cc4)c3c2)o1 (stereo not shown),14%,0%,2%,4%,2%,0%,0%,14%,17%,30%
Cc1ccc(-c2ccc3c(ccc4sc5c(c43)NC[C@@H](C)N=C5N(C)C)n2)cn1,0%,0%,0%,0%,10%,0%,0%,9%,0%,0%
O=C(NCc1cccs1)c1cc(C(=O)c2c(Cl)cccc2Cl)c[nH]1 [GW823670],38%,10%,0%,0%,0%,0%,0%,13%,0%,0%
COc1cc(Nc2nccc(N3CCC(NC(=O)C4COc5ccccc5O4)C3)n2)cc(OC)c1OC (stereo not shown) [GSK1379761],0%,10%,0%,0%,3%,4%,0%,10%,1%,45%
Cl.c1ccc(Cn2cnc3cc(Nc4ncnc5ccccc45)ccc32)cc1 [GW272142],0%,0%,0%,58%,9%,0%,0%,29%,0%,6%
Nc1ncnc2c1ncn2-c1cccc2ccccc12 [SKF-97184],56%,0%,0%,0%,0%,0%,100%,10%,0%,7%

SMILES,%Inh (PAK2),%Inh (PAK3),%Inh (PAK4),%Inh (PAK6),%Inh (PAK7),%Inh (PCTK1),%Inh (PCTK2),%Inh (PCTK3),%Inh (PDGFRA),%Inh (PDGFRB)
Cc1nn2c(=O)cc(N3CCOCC3)nc2n1Cc1cccc(Cl)c1Cl [GSK2342769],2%,0%,0%,0%,0%,4%,0%,15%,0%,16%
CC(C)(C)c1ccc(C(=O)Nc2cn3cc(-c4ccccc4)ccc3n2)cc1,0%,8%,1%,0%,6%,0%,0%,0%,41%,93%
COc1ccc(Nc2nccc(N3CCC(NS(=O)(=O)c4ccc(NC(C)=O)cc4)C3)n2)cc1 (stereo not shown) [GSK1379729],0%,7%,0%,0%,0%,0%,0%,6%,23%,15%
COC(=O)c1c(-c2ccccc2)c2cc(Br)ccc2c(=O)n1Cc1ccc(S(C)(=O)=O)cc1,17%,26%,6%,35%,2%,23%,5%,0%,8%,73%
Cc1nnc(-c2ccc(C)c(-c3ccc(C(=O)O)cc3)c2)o1 [GW608005],9%,0%,0%,0%,0%,0%,0%,2%,0%,4%
COc1cc(OC)cc(-c2cc3cnc(N)nc3nc2NC(=O)NC(C)(C)C)c1,0%,0%,0%,0%,9%,0%,0%,0%,0%,0%
CCS(=O)c1ccc(-c2coc3ccc(-c4nnc(C)o4)cc23)cc1 (stereo not shown),0%,33%,0%,20%,0%,0%,0%,2%,0%,0%
CN1C(=O)C(Nc2ccccc2)=C(c2ccccc2)C1=O [SB-300079],0%,0%,0%,0%,0%,0%,0%,12%,0%,24%
COc1ccc(-c2cc3c(C)nc(N)nc3n([C@H]3CC[C@H](OCCO)CC3)c2=O)cn1,1%,0%,0%,0%,0%,0%,3%,0%,0%,1%
CCCC(=O)Nc1n[nH]c2ncc(-c3cccc4ccccc34)cc12 [SB-642057],5%,0%,0%,0%,0%,27%,35%,34%,0%,12%
O=C(Nc1n[nH]c2nc(-c3ccccc3)c(Br)cc12)C1CC1 [SB-708998],10%,9%,0%,0%,0%,0%,0%,0%,20%,93.7%
Cl.NS(=O)(=O)c1cccc(Nc2cc(-c3ccc(F)cc3)n[nH]2)c1 [GW824645],26%,0%,0%,4%,0%,0%,13%,5%,75%,96.1%
Cc1cccc(-c2cc(-c3c[nH]nc3-c3ccccn3)ccn2)c1 [GW679395],22%,1%,0%,0%,0%,5%,0%,1%,0%,61%
Nc1nc(-c2ccccc2F)c(-c2ccnc3ccccc23)s1 [GW560459],18%,14%,0%,0%,0%,9%,0%,13%,0%,6%
O=C(Nc1n[nH]c2nc(-c3ccccc3)c(Cl)cc12)C1CC1 [SB-734909],0%,23%,0%,0%,7%,0%,0%,30%,46%,97%
COc1cc2nccc(Nc3ccc(OCc4ccc(NC(C)=O)cc4)cc3)c2cc1OC.Cl [GW440135],0%,0%,9%,0%,0%,9%,0%,0%,93.1%,99.6%
COc1cc2ncn(-c3cc(OCc4ccncc4)c(C(N)=O)s3)c2cc1OC [GSK336313],3%,0%,0%,4%,0%,9%,0%,18%,0%,27%
